Source: PubChem BioAssay (NCATS)
Records with an inconclusive call do not appear. Where a call stands in place of a potency, no number is given. Calls of active or inactive are those of the source. Calls come from the whole dose curve; as a rule, active = well fitted curve in the direction sought with a large enough effect; inconclusive = small, poorly fitted or top-dose-only effect, or another doubt; inactive = no such curve, though single readings can be large; an effect the other way counts as inactive or inconclusive.

Legend:
[1] = qHTS for Inhibitors of ATXN expression: Validation of Cytotoxic Assay (AID 588349); settings: cytotoxicity counter-screen for ATXN expression inhibitors, cell viability; series mostly up to 57.1 µM
Outline: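 HEK293 cells were dosed with titrated compounds for 72 hr at 37 degrees C. Viability was read by CellTiter Glo luminescence, with intracellular ATP as the marker of cell survival.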

[2] = qHTS for Inhibitors of ATXN expression: Validation (AID 588378); settings: cell-based ATXN2 expression reporter assay, luminescence; series mostly up to 57.1 µM; note: nearly all actives have a fitted effect of over 75% in size
Outline: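 Luminescence from an ATXN2-FFLuc reporter in HEK293 cells served as read-out after 24 h compound treatment at 37 degrees C; CellTiter-Fluor fluorescence was recorded first to assess viability.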
Potency is the fitted concentration of half-maximal effect.

Row | SMILES | Potency [1] | Potency [2]
1 | NC/C=C/C(=O)O | inactive | inactive
2 | O=C(CCNNC(=O)c1ccncc1)NCc1ccccc1 | inactive | inactive
3 | CC(C)COCC(CN(Cc1ccccc1)c1ccccc1)N1CCCC1 (stereo not drawn) | inactive | inactive
4 | CN1CCN(C2=Nc3ccccc3Oc3ccc(Cl)cc32)CC1 | inactive | –
5 | Nc1c2c(nc3ccccc13)CCCC2O (stereo not drawn) | inactive | inactive
6 | CNCCC(Oc1ccccc1OC)c1ccccc1 (stereo not drawn) | inactive | –
7 | C[N+](C)(C)CCCCCCCCCC[N+](C)(C)C | inactive | inactive
8 | OCCN1CCN(CC/C=C2/c3ccccc3Sc3ccc(C(F)(F)F)cc32)CC1 | 28.2 µM (active) | 17.8 µM (active)
9 | C[C@H](CS)C(=O)N1CCC[C@H]1C(=O)O | inactive | inactive
10 | Cc1nc2sccn2c(=O)c1CCN1CCC(=C(c2ccc(F)cc2)c2ccc(F)cc2)CC1 | inactive | –
11 | CN(C)CC[C@@H](c1ccc(Br)cc1)c1ccccn1 | inactive | inactive
12 | Cc1nnc(SCC2=C(C(=O)O)N3C(=O)[C@@H](NC(=O)Cn4cnnn4)[C@H]3SC2)s1 | inactive | inactive
13 | COCCCC/C(=N\OCCN)c1ccc(C(F)(F)F)cc1 | inactive | –
14 | CC(C)(C)NCC(O)c1cc(O)cc(O)c1 (stereo not drawn) | inactive | inactive
15 | O=C(CCCN1CCC(O)(c2cccc(C(F)(F)F)c2)CC1)c1ccc(F)cc1 | inactive | –
16 | COCCc1ccc(OCC(O)CNC(C)C)cc1 (stereo not drawn) | inactive | inactive
17 | CCO/C([O-])=N/c1c[n+](N2CCOCC2)no1 | inactive | inactive
18 | CN1C(=O)CC[C@H]1c1cccnc1 | inactive | inactive
19 | CC(C(=O)O)c1ccc(CC2CCCC2=O)cc1 (stereo not drawn) | inactive | inactive
